Measurements taken from the supplement of paper PMC10849652.
About 8,800 targets were measured; listed, in parts, are those with a hit and a random draw of the rest. About 0.5% of all pairs of compound and target were hits.

compound: Cc1ncc(-c2ccnc(Nc3ccc(S(C)(=O)=O)cc3)n2)n1C(C)C; experiment: log2 fold change, soluble protein after heating vs DMSO (PISA); higher = thermal stabilisation; K562 lysate, 10 uM; active = over 0.2 and 3.5 SD of the protein, either way, in both replicates (recomputed)
Outline: (§1)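 The values are log-two fold changes in thermal stability compared with solvent controls and come from duplicates. They were obtained by TMTpro 16plex LC-MS/MS, with channel sums equalised, on the supernatant after 21,000xg for 90 min. That supernatant came from crude K562 extract at 1 mg/mL protein treated with 10 μM compound for 30 min, heated for 3 min across 48°C-58°C, pooled and brought to 0.5% NP-40 at 4°C.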

Chain of UniProt Q15013 (Q15013 whole entry, looked up): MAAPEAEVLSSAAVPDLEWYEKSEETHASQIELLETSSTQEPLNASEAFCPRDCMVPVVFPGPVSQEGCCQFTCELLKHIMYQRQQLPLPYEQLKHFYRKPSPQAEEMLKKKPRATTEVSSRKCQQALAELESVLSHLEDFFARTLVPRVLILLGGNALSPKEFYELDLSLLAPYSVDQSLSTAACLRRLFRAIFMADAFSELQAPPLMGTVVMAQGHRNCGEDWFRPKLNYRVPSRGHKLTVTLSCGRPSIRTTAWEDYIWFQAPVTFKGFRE
Chain of UniProt Q15031 (Q15031 whole entry, looked up): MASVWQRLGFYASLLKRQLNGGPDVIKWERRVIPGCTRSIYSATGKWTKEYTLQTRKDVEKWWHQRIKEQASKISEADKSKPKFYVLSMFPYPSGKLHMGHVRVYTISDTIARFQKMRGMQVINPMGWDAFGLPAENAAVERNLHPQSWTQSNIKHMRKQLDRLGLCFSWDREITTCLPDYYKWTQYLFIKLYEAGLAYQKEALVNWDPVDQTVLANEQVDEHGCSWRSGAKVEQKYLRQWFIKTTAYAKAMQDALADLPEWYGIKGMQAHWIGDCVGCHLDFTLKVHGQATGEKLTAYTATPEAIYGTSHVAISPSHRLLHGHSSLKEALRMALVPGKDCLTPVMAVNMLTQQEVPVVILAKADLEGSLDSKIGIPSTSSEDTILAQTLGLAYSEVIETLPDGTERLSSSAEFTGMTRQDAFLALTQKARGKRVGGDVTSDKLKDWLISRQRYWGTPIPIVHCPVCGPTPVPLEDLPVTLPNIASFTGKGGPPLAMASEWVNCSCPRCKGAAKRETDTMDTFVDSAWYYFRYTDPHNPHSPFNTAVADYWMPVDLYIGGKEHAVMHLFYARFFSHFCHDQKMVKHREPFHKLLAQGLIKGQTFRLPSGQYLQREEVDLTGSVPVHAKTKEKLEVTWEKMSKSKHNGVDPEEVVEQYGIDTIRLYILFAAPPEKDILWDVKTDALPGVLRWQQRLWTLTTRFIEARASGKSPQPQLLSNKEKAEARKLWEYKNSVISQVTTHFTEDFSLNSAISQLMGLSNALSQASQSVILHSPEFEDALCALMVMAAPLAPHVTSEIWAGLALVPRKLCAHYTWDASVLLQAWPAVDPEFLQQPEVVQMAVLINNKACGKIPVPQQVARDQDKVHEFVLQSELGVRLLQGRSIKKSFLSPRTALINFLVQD
Chain of UniProt P48059 (P48059 whole entry, looked up): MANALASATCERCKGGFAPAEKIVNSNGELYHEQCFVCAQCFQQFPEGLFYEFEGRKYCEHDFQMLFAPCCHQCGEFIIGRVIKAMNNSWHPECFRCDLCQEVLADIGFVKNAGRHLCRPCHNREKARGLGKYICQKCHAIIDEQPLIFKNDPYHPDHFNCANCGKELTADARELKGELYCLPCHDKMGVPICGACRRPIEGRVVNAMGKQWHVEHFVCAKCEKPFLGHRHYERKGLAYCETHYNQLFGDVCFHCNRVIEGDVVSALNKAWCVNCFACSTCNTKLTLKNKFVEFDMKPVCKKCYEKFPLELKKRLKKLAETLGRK
Chain of UniProt P11279 (P11279 whole entry, looked up): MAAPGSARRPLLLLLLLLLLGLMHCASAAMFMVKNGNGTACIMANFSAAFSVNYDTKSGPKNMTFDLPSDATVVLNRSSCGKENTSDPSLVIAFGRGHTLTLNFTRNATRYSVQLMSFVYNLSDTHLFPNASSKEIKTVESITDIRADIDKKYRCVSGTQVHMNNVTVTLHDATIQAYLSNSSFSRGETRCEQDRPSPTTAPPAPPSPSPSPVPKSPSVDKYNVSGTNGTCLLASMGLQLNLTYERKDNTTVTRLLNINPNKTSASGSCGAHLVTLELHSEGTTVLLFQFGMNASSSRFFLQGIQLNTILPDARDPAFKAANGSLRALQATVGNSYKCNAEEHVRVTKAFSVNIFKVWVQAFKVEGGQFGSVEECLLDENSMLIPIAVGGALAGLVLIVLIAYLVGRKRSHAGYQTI
Chain of UniProt Q9UFC0 (Q9UFC0 whole entry, looked up): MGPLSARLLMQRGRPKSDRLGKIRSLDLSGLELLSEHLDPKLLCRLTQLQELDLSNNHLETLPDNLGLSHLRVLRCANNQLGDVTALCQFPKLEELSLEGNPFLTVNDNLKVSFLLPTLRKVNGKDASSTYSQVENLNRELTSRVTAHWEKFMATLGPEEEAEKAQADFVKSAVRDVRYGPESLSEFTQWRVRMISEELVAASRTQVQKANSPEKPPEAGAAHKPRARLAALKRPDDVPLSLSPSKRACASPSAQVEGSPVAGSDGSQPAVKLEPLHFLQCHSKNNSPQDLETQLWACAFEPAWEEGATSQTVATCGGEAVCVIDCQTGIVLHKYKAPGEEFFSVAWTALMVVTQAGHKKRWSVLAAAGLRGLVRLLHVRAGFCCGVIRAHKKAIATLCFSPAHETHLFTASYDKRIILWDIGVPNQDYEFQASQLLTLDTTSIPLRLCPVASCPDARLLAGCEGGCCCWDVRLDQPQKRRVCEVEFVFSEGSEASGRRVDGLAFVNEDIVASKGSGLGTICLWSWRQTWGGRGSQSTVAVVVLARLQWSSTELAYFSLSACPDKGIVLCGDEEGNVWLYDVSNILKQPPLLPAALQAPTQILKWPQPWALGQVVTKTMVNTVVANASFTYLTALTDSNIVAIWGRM
Chain of UniProt Q9UBB5 (Q9UBB5 whole entry, looked up): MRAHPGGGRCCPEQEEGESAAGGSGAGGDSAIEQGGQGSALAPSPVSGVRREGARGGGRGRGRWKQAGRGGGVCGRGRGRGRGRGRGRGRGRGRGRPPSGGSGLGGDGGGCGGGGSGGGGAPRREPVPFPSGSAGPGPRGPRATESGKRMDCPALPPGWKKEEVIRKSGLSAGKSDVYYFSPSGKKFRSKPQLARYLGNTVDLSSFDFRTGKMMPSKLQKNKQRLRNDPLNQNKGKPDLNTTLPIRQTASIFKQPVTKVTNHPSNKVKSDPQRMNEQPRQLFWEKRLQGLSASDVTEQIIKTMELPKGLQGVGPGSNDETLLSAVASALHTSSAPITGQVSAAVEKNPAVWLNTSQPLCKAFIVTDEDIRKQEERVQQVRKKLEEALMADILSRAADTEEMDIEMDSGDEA
Chain of UniProt Q13015 (Q13015 whole entry, looked up): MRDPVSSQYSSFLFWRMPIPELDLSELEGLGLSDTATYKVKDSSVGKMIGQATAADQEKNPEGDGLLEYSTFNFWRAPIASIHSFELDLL
Chain of UniProt Q9BTT4 (Q9BTT4 whole entry, looked up): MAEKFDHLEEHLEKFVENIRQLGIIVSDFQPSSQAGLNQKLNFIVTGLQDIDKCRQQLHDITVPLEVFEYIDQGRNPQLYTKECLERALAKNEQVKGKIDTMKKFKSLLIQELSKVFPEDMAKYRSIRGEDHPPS
Chain of UniProt Q9H0B6 (Q9H0B6 whole entry, looked up): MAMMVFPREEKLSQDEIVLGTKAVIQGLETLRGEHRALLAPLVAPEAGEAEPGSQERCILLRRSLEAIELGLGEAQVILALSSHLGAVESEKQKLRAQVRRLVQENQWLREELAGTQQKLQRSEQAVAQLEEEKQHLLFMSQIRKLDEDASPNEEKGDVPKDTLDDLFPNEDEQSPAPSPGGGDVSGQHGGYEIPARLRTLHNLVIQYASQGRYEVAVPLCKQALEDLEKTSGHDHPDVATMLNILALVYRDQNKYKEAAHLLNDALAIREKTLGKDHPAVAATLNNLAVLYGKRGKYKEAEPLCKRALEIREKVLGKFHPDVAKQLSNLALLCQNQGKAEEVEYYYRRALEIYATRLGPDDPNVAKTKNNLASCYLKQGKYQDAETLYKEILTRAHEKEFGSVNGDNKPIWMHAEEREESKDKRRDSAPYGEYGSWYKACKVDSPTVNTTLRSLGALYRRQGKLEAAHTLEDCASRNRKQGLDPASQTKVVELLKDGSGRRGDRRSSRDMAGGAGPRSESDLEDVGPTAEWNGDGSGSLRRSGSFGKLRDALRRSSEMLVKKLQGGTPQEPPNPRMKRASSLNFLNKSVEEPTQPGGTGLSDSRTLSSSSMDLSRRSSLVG
Chain of UniProt P49916 (P49916 whole entry, looked up): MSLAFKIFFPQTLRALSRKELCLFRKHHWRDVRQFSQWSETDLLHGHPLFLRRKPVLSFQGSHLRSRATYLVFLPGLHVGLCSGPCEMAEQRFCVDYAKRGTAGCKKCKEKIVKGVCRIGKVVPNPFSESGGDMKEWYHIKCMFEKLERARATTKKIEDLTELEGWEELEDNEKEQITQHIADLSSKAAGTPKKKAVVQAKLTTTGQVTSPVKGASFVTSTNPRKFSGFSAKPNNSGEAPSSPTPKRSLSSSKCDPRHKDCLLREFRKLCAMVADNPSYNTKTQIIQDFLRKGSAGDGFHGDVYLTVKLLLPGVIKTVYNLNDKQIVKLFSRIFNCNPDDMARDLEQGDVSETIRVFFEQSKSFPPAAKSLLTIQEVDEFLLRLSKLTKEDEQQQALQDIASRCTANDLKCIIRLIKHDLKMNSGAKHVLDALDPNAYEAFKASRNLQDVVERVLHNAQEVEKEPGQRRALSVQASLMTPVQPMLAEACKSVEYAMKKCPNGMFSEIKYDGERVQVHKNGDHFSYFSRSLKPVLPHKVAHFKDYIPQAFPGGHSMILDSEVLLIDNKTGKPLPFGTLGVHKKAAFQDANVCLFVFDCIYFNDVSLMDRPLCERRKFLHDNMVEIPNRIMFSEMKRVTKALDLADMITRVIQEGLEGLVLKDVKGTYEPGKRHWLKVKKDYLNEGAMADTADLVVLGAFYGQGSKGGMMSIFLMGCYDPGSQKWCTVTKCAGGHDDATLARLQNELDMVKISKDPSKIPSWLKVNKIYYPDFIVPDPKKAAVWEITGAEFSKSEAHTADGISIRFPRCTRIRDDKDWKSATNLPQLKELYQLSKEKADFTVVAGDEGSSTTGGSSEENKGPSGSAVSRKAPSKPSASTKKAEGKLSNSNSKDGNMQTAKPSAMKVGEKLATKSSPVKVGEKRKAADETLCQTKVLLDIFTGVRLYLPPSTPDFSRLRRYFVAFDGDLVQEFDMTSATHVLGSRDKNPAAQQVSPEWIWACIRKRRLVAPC
Chain of UniProt P14174 (P14174 whole entry, looked up): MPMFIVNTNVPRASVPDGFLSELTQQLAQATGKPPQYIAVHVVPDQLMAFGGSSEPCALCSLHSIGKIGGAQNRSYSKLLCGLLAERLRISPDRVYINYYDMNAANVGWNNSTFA

log2 fold change, inactive:
LARS2 (UniProt Q15031) -0.008
MCCC1 (UniProt Q96RQ3) 0.027
MIF (UniProt P14174) -0.007
LAMP1 (UniProt P11279) 0.002
MED12 isoform 2 (UniProt Q93074) -0.009
MAP4 (UniProt E7EVA0) 0.046
MED10 (UniProt Q9BTT4) -0.021
KLC2 (UniProt Q9H0B6) 0.067
LRWD1 (UniProt Q9UFC0) 0.017
MBD2 (UniProt Q9UBB5) 0
LARS (UniProt Q9P2J5) -0.012
MON2 isoform 5 (UniProt Q7Z3U7) 0.018
MAD2L1BP isoform 3 (UniProt Q15013) -0.007
MLLT11 (UniProt Q13015) -0.051
LIG3 (UniProt P49916) -0.019
LIMS1 isoform 3 (UniProt P48059) 0.104

compound: Cn1cc(-c2ccc3c(c2)CCN3C(=O)Cc2cccc(C(F)(F)F)c2)c2c(N)ncnc21; experiment: as above
Outline: as §1

log2 fold change, inactive:
MITD1 (UniProt Q8WV92) 0.027
LYRM4 (UniProt Q9HD34) -0.028
LSG1 (UniProt Q9H089) 0.137
MED8 isoform 2 (UniProt Q96G25) 0.044
LARP4B (UniProt Q92615) 0.012
MPDZ (UniProt O75970) -0.049
LGALS3BP (UniProt Q08380) -0.128
MCMBP (UniProt Q9BTE3) 0.008
MIPEP (UniProt Q99797) 0.031
MED17 (UniProt Q9NVC6) -0.014
MLH1 (UniProt P40692) 0.031
LIG4 (UniProt P49917) -0.026
MPZL1 (UniProt O95297) 0.018
MAPK9 (UniProt P45984) 0.118
MAP2K7 isoform 4 (UniProt O14733) 0.22
MFF isoform 2 (UniProt Q9GZY8) -0.012
LYAR (UniProt Q9NX58) 0.014
MECR (UniProt Q9BV79) 0.02
MAPKAPK3 (UniProt Q16644) 0.016
MAP3K4 (UniProt Q9Y6R4) 0.132
MAST4 (UniProt O15021) 0.04
MINDY1 isoform 3 (UniProt Q8N5J2) 0.159
LYSMD3 (UniProt Q7Z3D4) -0.068
LARS2 (UniProt Q15031) 0.065
MCCC1 (UniProt Q96RQ3) 0.008
MIF (UniProt P14174) -0.009
LAMP1 (UniProt P11279) -0.036
MED12 isoform 2 (UniProt Q93074) 0.01
MAP4 (UniProt E7EVA0) 0.057
MED10 (UniProt Q9BTT4) 0.043
KLC2 (UniProt Q9H0B6) 0.041
LRWD1 (UniProt Q9UFC0) 0.02
MBD2 (UniProt Q9UBB5) 0.069
LARS (UniProt Q9P2J5) 0.038
MON2 isoform 5 (UniProt Q7Z3U7) 0.039
MAD2L1BP isoform 3 (UniProt Q15013) -0.026
MLLT11 (UniProt Q13015) -0.06
LIG3 (UniProt P49916) 0.046
LIMS1 isoform 3 (UniProt P48059) 0.018
